Screening results deposited in PubChem BioAssay by Johns Hopkins Ion Channel Center.
This is a sample that favours compounds with a hit; in the whole collection about 1.6% have one here.
KCNQ2 inh = KCNQ2 (rat) channel inhibition. O88943. CHO-K1 KCNQ2, FluxOR thallium flux, 20 min; stronger effect = lower value. B-score at 10 µM. hit rate 1.1% among 310,000. AID 2156;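 active = fluorescence ratio B-score at most minus 3 library SDs, with starting brightness B-score within 2 library SDs, cut at about -5.5 in these data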
KCNQ2 pot = KCNQ2 (rat) channel potentiation. O88943. CHO-K1 KCNQ2, FluxOR thallium flux fluorescence; stronger effect = higher value. B-score at 10 µM. hit rate 0.54% among 310,000;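 active = fluorescence ratio B-score at least 3 SD of library B-scores, with initial fluorescence B-score within 3 of them, cut at about 5.3 in these data; same plate scores as AID 2156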;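 note: B-score of peak minus minimum over baseline fluorescence ratio after K+ and Tl+ stimulus; positive B-score means potentiation of KCNQ2 with more thallium influx and brighter signal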
KCNQ2 inh conf = rat KCNQ2 channel inhibition, confirmatory screen | shares compounds with KCNQ2 inh | activity change, negative = inhibition, % at 10 µM | AID 493025 | hit rate 57% among 1,000 | KCNQ2-expressing cells, thallium flux; stronger effect = lower value
KCNQ1 spec = human KCNQ1 activity in KCNQ2 inhibitor specificity screen. shares compounds with KCNQ2 inh. KCNQ1-expressing cells, FluxOR thallium flux fluorescence; stronger effect = lower value. activity change, negative = inhibition, % at 10 µM. hit rate 15% among 1,000;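 active = activity change at least 3 SD of negative controls below their mean in both duplicate wells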;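 note: CHO cells stably transfected with KCNQ1 and depolarized by potassium stimulus; peak minus minimum fluorescence over baseline after thallium addition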
CHO Tl ctr = counter-screen for KCNQ2 inhibitors: effect in parental CHO cells; thallium flux counter-screen; stronger effect = lower value; shares compounds with KCNQ2 inh; hit rate 14% among 1,000; activity change, % at 10 µM
KCNQ2 patch conf = confirmation of rat KCNQ2 potassium channel inhibitors | shares compounds with KCNQ2 inh | calls only at 10 µM | KCNQ2-expressing cells, automated patch clamp current | hit rate 49% among 550
Kir21 conf inh = confirmation of mouse Kir2.1 potassium channel inhibitors | Tl flux remaining, % of negative control (stronger effect = lower value), % at 10 µM | Kir2.1-expressing cells, FluxOR thallium flux fluorescence; stronger effect = lower value | hit rate 41% among 2,300 | shares compounds with KCNQ2 pot | AID 2032;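 active = Primary-screen hit whose thallium flux fell at least 3 control SD below untreated wells in both duplicates, with normal baseline fluorescence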
HEK293 Tl flux = counter-screen for Kir2.1 inhibitors: effect in parental HEK293 cells; AID 2105; FluxOR signal as % of negative control (100 = no effect), % at 10 µM; FluxOR thallium flux fluorescence; 0% = unstimulated blank wells; shares compounds with KCNQ2 pot; hit rate 19% among 2,300;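 active = dye signal at least 3 control SD above or below untreated wells in both duplicates, raw fluorescence within 3, either direction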;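 note: percent is based on the flux ratio of peak minus minimum fluorescence over baseline F0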
Kir21 spec = selectivity of KCNQ2 potentiators: effect on mouse Kir2.1; hit rate 2% among 1,200; HEK293 Kir2.1, FluxOR thallium flux fluorescence; shares compounds with KCNQ2 pot; activity over 3SD threshold, % at 10 µM;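 active = fluorescence ratio rise of at least 3 SD above the vehicle-control mean, seen in both replicates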
A number is an active result; – = inactive; · = no result shown; + = active, no number. Unless noted, the rule behind the calls is not given here.

SMILES	KCNQ2 inh	KCNQ2 pot	KCNQ2 inh conf	KCNQ1 spec	CHO Tl ctr	Kir21 conf inh	HEK293 Tl flux	others
CC1CN(C(=O)Cn2c(=O)oc3ccccc32)CC(C)O1 (centres undefined)	–	·	·	·	·	·	·
CSc1ccccc1NC(=O)CO/N=C(\C)c1cc2ccccc2o1	–	·	·	·	·	·	·
CN(C)c1ccc(CNCCC(Cc2ccccc2)c2ccco2)cc1 (centres undefined)	–	·	·	·	·	·	·
CC(C)=CCc1c(O)ccc2c1OC(c1ccc(O)c(O)c1)CC2=O (centres undefined)	-8.7	–	–	–	–	54%	–
Cc1cc(/C=N/n2cnnc2)c(C)n1-c1ccc(OCc2ccc(Cl)cc2Cl)cc1	–	·	·	·	·	·	·
CCCCN(C)CCCNC(=O)CN1C(=O)COc2ccc(S(=O)(=O)N3CCOCC3)cc21	–	–	·	·	·	·	·
COc1cc(CNCCO)cc(Br)c1OCc1ccccc1Cl	–	·	·	·	·	·	·
Cc1ccc(C(C)C)c(OCC(=O)Nc2ccccc2N2CCN(C)CC2)c1	–	·	·	·	·	·	·
CC(=O)n1c(-c2ccccc2)c(CO)c2ccccc21	–	–	·	·	·	·	·
CN(Cc1ccccc1O)CC1CCCN(CCc2ccc(Cl)cc2)C1 (centres undefined)	-9	–	–	–	–	23%	–
CCCCCCCNC(=O)C1(CC2CC(c3cccc(Br)c3)=NO2)CCNCC1 (centres undefined)	-8.6	–	-42%	-43%	-45%	37%	–	KCNQ2 patch conf=+
COc1ccc(CNCCc2ccc(Cl)cc2)cc1OCc1ccccc1	-13	–	–	–	–	14%	–
CNC[C@H](Cc1ccccc1)NC[C@@H](Cc1cccc2ccccc12)NCCc1ccc(C)cc1	-8.4	–	–	–	–	14%	–
Cc1ccc(NC(=O)NC(=O)c2cnccc2C(F)(F)F)c(C)c1	–	–	·	·	·	·	·
Cc1ccc(NC(=O)c2c(Cl)nc3ccccn23)cc1	–	·	·	·	·	·	·
CC(=O)N1CCc2c(sc3c2c(=O)n(Cc2ccccc2)c(=O)n3CC(=O)NCC2CCCO2)C1 (centres undefined)	–	·	·	·	·	·	·
O=C(C(=O)N1CCOCC1)c1cn(CCOc2ccccc2)c2ccccc12	–	·	·	·	·	·	·
O=C(Cc1ccc([N+](=O)[O-])cc1)N1N=C(c2ccncc2)CC1(O)C(F)(F)F (centres undefined)	–	·	·	·	·	·	·
Cn1cc([N+](=O)[O-])c(C(=O)Nc2cc(Oc3ccccc3)cc([N+](=O)[O-])c2)n1	–	–	·	·	·	·	·
COc1ccc(-c2n(CC(=O)OC3CC(C)CCC3C(C)C)c3ccccc3[n+]2C)cc1 (centres undefined)	-11	–	-34%	–	–	–	–	KCNQ2 patch conf=+
COc1cc(/C=N/NC2=NS(=O)(=O)c3ccccc32)cc(OC)c1OC	–	–	·	·	·	·	·
COc1ccc(OCc2n(CC(=O)OC3CC(C)CCC3C(C)C)c3ccccc3[n+]2C)cc1 (centres undefined)	-7.4	–	-21%	–	–	16%	–	KCNQ2 patch conf=+
C[C@H]1[C@H](C)CC[C@]2(C(=O)O)CC[C@]3(C)C(=CC[C@@H]4[C@@]5(C)C[C@@H](O)[C@H](O)C(C)(C)[C@@H]5CC[C@]43C)[C@H]12	–	–	·	·	·	·	·
Cc1ccc(C(=O)c2no[n+]([O-])c2C(=O)c2ccc(C)cc2)cc1	-9.7	–	-28%	–	–	70%	62%	KCNQ2 patch conf=–;Kir21 spec=–
O=C(CCCc1nc2ccccc2s1)Nc1ccc(N2CCOCC2)cc1	–	·	·	·	·	·	·
CSc1ccc(S(=O)(=O)Nc2ccc(S(=O)(=O)Nc3ccc(C)cc3)cc2)cc1	–	·	·	·	·	·	·
O=C(CN1C(=O)NC2(CCCC2)C1=O)Nc1nc(-c2ccccc2)cs1	–	–	·	·	·	·	·
COc1cc(CNC2CCCC2)cc(Cl)c1OCc1ccc(F)cc1	–	·	·	·	·	·	·
NCCc1c(-c2ccccc2)n(-c2ccccc2)c2ccccc12	-7	–	–	–	–	15%	–
COc1ccc(N2CCN(C(=O)CNC(=O)c3ccco3)CC2)cc1	–	·	·	·	·	·	·
